Assay outcomes as filed in PubChem BioAssay.
Compounds with a hit are over-represented: about 5.7% of the library has one in this group of screens.
rCAG binder – binds r(CAG) RNA repeats | r(CAG) RNA repeat, TO-PRO-1 dye displacement fluorescence | inhibition, % at 3 µM | hit rate 1.3% among 370,000 | AID 651821;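 active means inhibition above the plate cutoff, the mean of all test compounds on that plate plus 3 SD, cut at about 35% in these data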;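 further: 0% = DMSO alone and 100% = 100 µM mitoxantrone as full dye displacement; higher means more dye released from RNA so lower well fluorescence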
Myeloid diff MLP – compounds promoting myeloid differentiation | hit rate 1% among 360,000 | calls only at 10 µM | ER-HoxA9 myeloid progenitors, lysozyme-GFP differentiation, flow cytometry;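 active means normalized GFP-positive differentiation at or above the plate's own cutoff, the solvent-only control mean plus 3 SD; inconclusive means no clear call, values can overlap the other calls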;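 further: cells exposed to compound for four days before flow analysis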
FAS TE block – FAS thioesterase (human) inhibition. recombinant FAS-TE, OMFH fluorogenic substrate, fluorescence endpoint. AID 602261. inhibition, % at 15 µM. hit rate 0.67% among 360,000;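 active means compounds whose normalised, plate-corrected inhibition of enzyme fluorescence in the single-dose primary screen is 50% or more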;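 further: 0% = DMSO with enzyme and 100% = substrate without enzyme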
Target sequence (P49327 whole entry, looked up): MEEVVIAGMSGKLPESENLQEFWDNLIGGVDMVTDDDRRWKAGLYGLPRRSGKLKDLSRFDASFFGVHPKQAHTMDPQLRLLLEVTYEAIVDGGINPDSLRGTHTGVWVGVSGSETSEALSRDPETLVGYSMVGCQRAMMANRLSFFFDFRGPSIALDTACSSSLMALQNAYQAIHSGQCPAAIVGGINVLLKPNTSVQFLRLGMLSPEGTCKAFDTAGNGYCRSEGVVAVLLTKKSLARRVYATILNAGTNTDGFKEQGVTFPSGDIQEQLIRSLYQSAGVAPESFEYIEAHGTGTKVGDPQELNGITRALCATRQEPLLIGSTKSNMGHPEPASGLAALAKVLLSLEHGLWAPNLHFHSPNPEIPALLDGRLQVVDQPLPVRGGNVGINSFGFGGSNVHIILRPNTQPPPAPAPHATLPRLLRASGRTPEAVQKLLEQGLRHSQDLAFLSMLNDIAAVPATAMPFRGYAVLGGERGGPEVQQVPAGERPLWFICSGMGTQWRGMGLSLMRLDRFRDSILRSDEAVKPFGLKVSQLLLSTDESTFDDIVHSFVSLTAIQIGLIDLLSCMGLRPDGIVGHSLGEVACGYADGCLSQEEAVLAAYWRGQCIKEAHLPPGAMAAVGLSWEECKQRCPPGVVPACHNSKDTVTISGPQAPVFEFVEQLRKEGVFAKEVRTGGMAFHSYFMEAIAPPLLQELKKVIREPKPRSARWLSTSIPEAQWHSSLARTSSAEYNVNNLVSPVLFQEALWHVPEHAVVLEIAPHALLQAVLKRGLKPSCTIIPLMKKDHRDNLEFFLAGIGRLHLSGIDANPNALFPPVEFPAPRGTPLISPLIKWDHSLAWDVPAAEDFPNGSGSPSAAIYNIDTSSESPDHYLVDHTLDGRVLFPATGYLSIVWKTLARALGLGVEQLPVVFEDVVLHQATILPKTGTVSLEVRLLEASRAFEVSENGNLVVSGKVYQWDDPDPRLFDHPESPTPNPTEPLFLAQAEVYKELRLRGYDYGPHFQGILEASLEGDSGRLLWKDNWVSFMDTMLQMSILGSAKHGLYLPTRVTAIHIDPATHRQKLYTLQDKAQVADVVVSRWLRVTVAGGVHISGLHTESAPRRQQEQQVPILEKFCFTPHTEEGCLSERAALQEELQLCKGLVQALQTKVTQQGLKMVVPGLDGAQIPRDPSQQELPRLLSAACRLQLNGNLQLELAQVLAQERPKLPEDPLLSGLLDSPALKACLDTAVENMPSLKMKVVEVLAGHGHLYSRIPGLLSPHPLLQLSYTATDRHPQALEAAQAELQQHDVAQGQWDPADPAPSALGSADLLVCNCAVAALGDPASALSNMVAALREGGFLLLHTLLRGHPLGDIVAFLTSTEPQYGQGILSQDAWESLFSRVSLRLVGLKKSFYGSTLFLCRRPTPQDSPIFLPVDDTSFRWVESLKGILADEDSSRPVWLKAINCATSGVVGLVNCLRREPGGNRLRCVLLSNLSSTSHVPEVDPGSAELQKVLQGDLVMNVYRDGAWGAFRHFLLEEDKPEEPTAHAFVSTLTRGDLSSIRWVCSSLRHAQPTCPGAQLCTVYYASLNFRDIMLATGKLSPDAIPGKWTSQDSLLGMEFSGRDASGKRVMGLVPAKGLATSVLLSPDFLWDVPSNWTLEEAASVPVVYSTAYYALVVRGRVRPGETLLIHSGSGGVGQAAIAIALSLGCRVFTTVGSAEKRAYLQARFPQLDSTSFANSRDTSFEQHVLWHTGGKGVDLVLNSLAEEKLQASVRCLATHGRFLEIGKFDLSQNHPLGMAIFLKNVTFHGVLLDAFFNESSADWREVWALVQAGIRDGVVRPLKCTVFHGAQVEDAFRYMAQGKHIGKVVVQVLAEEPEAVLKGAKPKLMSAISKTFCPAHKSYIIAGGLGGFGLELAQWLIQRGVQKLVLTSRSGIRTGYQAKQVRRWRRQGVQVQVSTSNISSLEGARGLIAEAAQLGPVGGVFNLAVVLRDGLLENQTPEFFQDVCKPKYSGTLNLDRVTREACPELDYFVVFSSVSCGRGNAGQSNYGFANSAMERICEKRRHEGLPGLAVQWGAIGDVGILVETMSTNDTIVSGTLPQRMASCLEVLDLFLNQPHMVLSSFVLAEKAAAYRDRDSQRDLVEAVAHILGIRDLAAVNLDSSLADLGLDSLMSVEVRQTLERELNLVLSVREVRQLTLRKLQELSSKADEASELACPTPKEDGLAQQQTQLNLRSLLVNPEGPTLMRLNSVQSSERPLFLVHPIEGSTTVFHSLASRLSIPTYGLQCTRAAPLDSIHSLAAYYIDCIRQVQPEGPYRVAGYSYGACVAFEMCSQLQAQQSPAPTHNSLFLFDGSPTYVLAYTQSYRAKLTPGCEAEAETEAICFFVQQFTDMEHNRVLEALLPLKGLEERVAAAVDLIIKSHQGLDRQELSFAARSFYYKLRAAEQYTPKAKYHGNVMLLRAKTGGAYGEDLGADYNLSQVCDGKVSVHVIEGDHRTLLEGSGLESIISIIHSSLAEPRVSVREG
MPTP block – permeability transition pore inhibition; AID 602449; isolated mouse mitochondria, Ca2+ swelling absorbance, 30 min; inhibition, % at 10 µM; hit rate 1.4% among 360,000;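 active means inhibition of 50% or more, scaled per plate between neutral and stimulator controls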;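 further: 0% = DMSO wells given calcium and 100% = 1 mM EGTA wells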
NR3A LBD binder – modulates the human NR3A ligand-binding domain; Tm shift relative to glycine control, % at 25 µM; hit rate 2.5% among 340,000; NR3A LBD differential scanning fluorimetry, Tm shift; 0% = protein alone, 100% = glycine-bound protein;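 active means melting temperature shift of at least 10% of the positive control shift, at one fixed dose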
MPTP counter – Rhodamine 123 counter-screen of mitochondrial pore hits. hit rate 78% among 5,000. isolated mitochondria, membrane potential, Rhodamine 123 fluorescence. AID 624504. shares compounds with MPTP block. inhibition, % at 10 µM; in the data active means inhibition above about 22%;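 further: 0% = DMSO vehicle and 100% = positive control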
MPTP swell DR – MPTP inhibition, dose response swelling confirmation. shares compounds with MPTP block. isolated mitochondria swelling, absorbance. IC50, µM. hit rate 58% among 780; in the data active means IC50 below about 20 µM
MPTP counter DR – counter-screen for mitochondrial permeability transition pore inhibitors, dose response. shares compounds with MPTP block. isolated mitochondria counterscreen, fluorescence read-out. IC50, µM. hit rate 49% among 780. AID 651564; in the data active means IC50 below about 80 µM
* marks the source's active call; other numbers are inactive results; i = inactive; ? = inconclusive; nt = no result given; + = active, no number.

SMILES | rCAG binder | Myeloid diff MLP | FAS TE block | MPTP block | NR3A LBD binder | MPTP counter | others
COc1cc2c(cc1NC(=O)CSc1nnc(-c3ccccc3C)n1Cc1ccco1)oc1ccccc12 | 12 | nt | nt | nt | nt | nt
CC1CN(C(NC(=O)c2ccccc2)C(Cl)(Cl)Cl)CC(C)O1 (centres undefined) | -3 | i | 1 | 0 | -1 | nt
CC(C)(C)c1ccc(C(=O)C2CCCN(C(=O)c3ccccn3)C2)cc1 (centres undefined) | -8 | i | -21 | 70* | 0 | 93*
Cc1ccccc1CSCCNC(=S)Nc1ccccc1 | -2 | i | 11 | 57* | -3 | 78*
COc1ccc(CN2C(C(=O)NCC(C)C)CSCCS2(=O)=O)cc1 (centres undefined) | -2 | nt | nt | nt | nt | nt
Cc1ccc(OCC(=O)c2cc(C)n(Cc3cccs3)c2C)c([N+](=O)[O-])n1 | 0 | i | 26 | 76* | -2 | 67*
Cc1ccc(N=Nc2c(N)[nH]n3c(=O)cc(C)nc23)cc1 | 12 | i | -14 | 3 | 1 | nt
CCCCCCCCNS(=O)(=O)/C=C/c1ccc(OC)cc1CNC(=O)OC(C)(C)C | -1 | nt | nt | nt | nt | nt
CC(C)c1ccc(C(C)NC(=S)NC2CCCCC2)cc1 (centres undefined) | -6 | ? | 22 | 28 | -1 | nt
Cc1cccc(C(=O)NNC2=C(C(=O)C(F)(F)F)CCC2)c1O | 15 | i | 18 | 93* | -2 | 92*
COC(=O)CSc1nnc(C)c(=O)[nH]1 | -1 | i | -8 | -5 | 0 | nt
CCC(O)C1CCN(C(=O)c2cc(COc3ccc4ncccc4c3)on2)CC1 (centres undefined) | -3 | i | -1 | 92* | -1 | 102*
O=C(CCCN1C(=O)/C(=C/c2cccs2)SC1=S)Nc1cccc(C(=O)O)c1 | 5 | i | -6 | 2 | -2 | nt
COc1cccc(NC(=O)Nc2ccc3nsnc3c2)c1 | 12 | i | 2 | 93* | 37* | 87*
Cc1cccc(C)c1NC(=O)CSc1ncnc2[nH]ncc12 | 2 | i | -8 | -1 | -1 | nt
O=C(Nc1ccc(C(F)(F)F)cc1)C1CCN(S(=O)(=O)c2ccc(N3CCCC3=O)cc2)CC1 | 3 | i | 7 | 92* | 1 | 88*
COc1ccc(N(CC(=O)NCCSC2CCCCC2)S(C)(=O)=O)c(OC)c1 | -8 | i | -4 | -4 | -1 | nt
COc1ccc(Nc2nc(-c3ccccc3)nc3ccccc23)c(OC)c1 | 17 | i | 25 | 1 | -2 | nt
CC1(C)CC(=O)C=C(Nc2ccccc2NC(=O)c2ccc(F)cc2F)C1 | 0 | nt | nt | nt | nt | nt
COCCCN(C(=S)Nc1cc(Cl)cc(Cl)c1)C(C)c1ccncc1 (centres undefined) | 5 | i | -26 | 93* | -6 | 99*
COc1ccc(N2C(=O)C3C4C=CC(C4)C3C2=O)c([N+](=O)[O-])c1 (centres undefined) | 0 | i | -5 | -1 | 0 | nt
O=C(Cc1cccc2ccccc12)Nc1ccc(OC(F)F)c(Cl)c1 | 11 | i | 37 | 85* | 23* | 90*
Cc1cccnc1CN1CCN(C(=O)c2cc(COc3ccc4ncccc4c3)on2)CC1 | -6 | i | -4 | 104* | 5 | 102*
O=C(CSc1nnc2c(n1)[nH]c1ccccc12)Nc1cccc(S(=O)(=O)N2CCOCC2)c1 | 8 | i | 1 | 52* | -3 | 35*
Cc1cc(C(=O)CSc2nc3ccccc3c(=O)[nH]2)c(C)n1CC1CCCO1 (centres undefined) | 0 | i | 2 | 81* | -1 | 75*
SMILES | rCAG binder | Myeloid diff MLP | FAS TE block | MPTP block | NR3A LBD binder | MPTP counter | others
Cc1csc(NC(=O)Cc2c(F)cccc2Cl)n1 | 1 | i | -4 | 0 | -1 | nt
FC(F)(F)c1cc(CCN2CCNC[C@@H]2Cc2ccccc2)cc(C(F)(F)F)c1 | -1 | i | -7 | 92* | -4 | -22
C#CCOCCOCCOCCNc1nc(N2CCN(C(=O)[C@H](CO)n3cc([C@@H](N)C(C)C)nn3)CC2)nc(N2CCN(C(=O)[C@H](CO)n3cc([C@@H](N)C(C)C)nn3)CC2)n1 | -3 | i | -7 | -3 | 1 | nt
Cn1nc(CC#N)c2c(=N)n(N)cnc21 | 1 | i | -5 | -1 | 1 | nt
CCOC(=O)C1=C(C)N=c2s/c(=C/c3ccccc3)c(=O)n2C1c1ccc(OC)c(OC)c1 (centres undefined) | -1 | i | 23 | 4 | -2 | nt
CC(C)C[C@H](NC(=O)c1cccs1)C(=O)N1CCC[C@H]1C(=O)NCc1ccccc1 | -2 | nt | nt | nt | nt | nt
CC(C)c1c(O)ccc2c1CC[C@H]1C(C)(C)CCC[C@]21C | 2 | i | 35 | 98* | 22* | 11 | MPTP swell DR=i;MPTP counter DR=16*
O=C(NCC1CCCCC1)c1cc2ccccc2cc1O | 9 | i | 13 | 59* | 8 | 81*
Cc1ccc(NC(=O)COC(=O)Cn2ccc(=O)[nH]c2=O)cc1C | 4 | i | -8 | 0 | 0 | nt
COCCCNC(=O)c1c(N)n(/N=C/c2cccnc2)c2nc3ccccc3nc12 | 7 | i | -4 | + | -7 | -2
CCOC(=O)CCCCC(=O)c1[nH]c(=O)[nH]c1CSCCO | -2 | i | -2 | -1 | 2 | nt
Cc1ccnc(NCc2ccc(Br)cc2)c1 | -7 | i | 1 | 0 | 1 | nt
O=C(N/N=C/c1ccc(Cl)c([N+](=O)[O-])c1)c1cc(-c2ccccc2)nc2ccccc12 | 4 | i | 32 | 68* | 8 | 75*
COc1ccccc1N1CCN(C(=O)c2ccoc2C)CC1 | 1 | i | -5 | 78* | 0 | -2 | MPTP swell DR=>100;MPTP counter DR=>80
CCOc1cc(/C=C(\CC(=O)O)c2nc3ccccc3s2)ccc1OC | 18 | i | -8 | 0 | -1 | nt
CC(=O)c1cn(CCOc2cc(C)ccc2C)c2ccccc12 | -1 | ? | 3 | 97* | 0 | 83*
C=CCN=C1NC(c2ccccc2C(F)(F)F)C(C(=O)OC)=C(C)N1Cc1ccc(C(F)(F)F)cc1 (centres undefined) | 1 | nt | nt | nt | nt | nt
CC(=O)N1N=C(c2ccc(C(C)(C)C)cc2)OC1(C)C | -8 | i | 12 | 69* | 3 | 4 | MPTP swell DR=16*;MPTP counter DR=18*
COc1ccccc1NC(=O)Nc1ccc(F)c(F)c1 | 2 | i | 12 | 81* | 23* | 68*
Cc1cccc(C)c1NC(=S)Nc1ccc(Cl)c(Cl)c1 | 1 | i | 7 | 98* | -1 | 97*
CCN(CC)C(=O)c1ccc(S(=O)(=O)N2CCC(c3nc4ccccc4s3)CC2)cc1 | -2 | i | 2 | 89* | 1 | 94*
CCCCCOc1ccc(/C(C)=N/NC2=NCCN2)cc1 | 7 | i | -141 | 49 | -1 | nt
COc1ccc(NC(=O)CCCNS(=O)(=O)c2ccc3[nH]c(=O)oc3c2)cc1OC | 3 | nt | nt | nt | nt | nt
O=C1NC(c2ccc(O)cc2)Nc2ccccc21 (centres undefined) | -2 | i | -4 | 1 | -4 | nt
